Screening data: PubChem, National Center for Advancing Translational Sciences (NCATS)
This is a sample that favours compounds with a hit; in the whole collection about 10% have one here.
BAZ2B inh = BAZ2B (human) inhibition | AlphaScreen BAZ2B-H3K14Ac peptide displacement | Potency, µM (highest dose often 114 µM), hits mostly inhibitors | 360,000 tested, 4.4% active; further: nearly all actives have a fitted effect of over 60% in size
Target sequence (Q9UIF8 whole entry, looked up): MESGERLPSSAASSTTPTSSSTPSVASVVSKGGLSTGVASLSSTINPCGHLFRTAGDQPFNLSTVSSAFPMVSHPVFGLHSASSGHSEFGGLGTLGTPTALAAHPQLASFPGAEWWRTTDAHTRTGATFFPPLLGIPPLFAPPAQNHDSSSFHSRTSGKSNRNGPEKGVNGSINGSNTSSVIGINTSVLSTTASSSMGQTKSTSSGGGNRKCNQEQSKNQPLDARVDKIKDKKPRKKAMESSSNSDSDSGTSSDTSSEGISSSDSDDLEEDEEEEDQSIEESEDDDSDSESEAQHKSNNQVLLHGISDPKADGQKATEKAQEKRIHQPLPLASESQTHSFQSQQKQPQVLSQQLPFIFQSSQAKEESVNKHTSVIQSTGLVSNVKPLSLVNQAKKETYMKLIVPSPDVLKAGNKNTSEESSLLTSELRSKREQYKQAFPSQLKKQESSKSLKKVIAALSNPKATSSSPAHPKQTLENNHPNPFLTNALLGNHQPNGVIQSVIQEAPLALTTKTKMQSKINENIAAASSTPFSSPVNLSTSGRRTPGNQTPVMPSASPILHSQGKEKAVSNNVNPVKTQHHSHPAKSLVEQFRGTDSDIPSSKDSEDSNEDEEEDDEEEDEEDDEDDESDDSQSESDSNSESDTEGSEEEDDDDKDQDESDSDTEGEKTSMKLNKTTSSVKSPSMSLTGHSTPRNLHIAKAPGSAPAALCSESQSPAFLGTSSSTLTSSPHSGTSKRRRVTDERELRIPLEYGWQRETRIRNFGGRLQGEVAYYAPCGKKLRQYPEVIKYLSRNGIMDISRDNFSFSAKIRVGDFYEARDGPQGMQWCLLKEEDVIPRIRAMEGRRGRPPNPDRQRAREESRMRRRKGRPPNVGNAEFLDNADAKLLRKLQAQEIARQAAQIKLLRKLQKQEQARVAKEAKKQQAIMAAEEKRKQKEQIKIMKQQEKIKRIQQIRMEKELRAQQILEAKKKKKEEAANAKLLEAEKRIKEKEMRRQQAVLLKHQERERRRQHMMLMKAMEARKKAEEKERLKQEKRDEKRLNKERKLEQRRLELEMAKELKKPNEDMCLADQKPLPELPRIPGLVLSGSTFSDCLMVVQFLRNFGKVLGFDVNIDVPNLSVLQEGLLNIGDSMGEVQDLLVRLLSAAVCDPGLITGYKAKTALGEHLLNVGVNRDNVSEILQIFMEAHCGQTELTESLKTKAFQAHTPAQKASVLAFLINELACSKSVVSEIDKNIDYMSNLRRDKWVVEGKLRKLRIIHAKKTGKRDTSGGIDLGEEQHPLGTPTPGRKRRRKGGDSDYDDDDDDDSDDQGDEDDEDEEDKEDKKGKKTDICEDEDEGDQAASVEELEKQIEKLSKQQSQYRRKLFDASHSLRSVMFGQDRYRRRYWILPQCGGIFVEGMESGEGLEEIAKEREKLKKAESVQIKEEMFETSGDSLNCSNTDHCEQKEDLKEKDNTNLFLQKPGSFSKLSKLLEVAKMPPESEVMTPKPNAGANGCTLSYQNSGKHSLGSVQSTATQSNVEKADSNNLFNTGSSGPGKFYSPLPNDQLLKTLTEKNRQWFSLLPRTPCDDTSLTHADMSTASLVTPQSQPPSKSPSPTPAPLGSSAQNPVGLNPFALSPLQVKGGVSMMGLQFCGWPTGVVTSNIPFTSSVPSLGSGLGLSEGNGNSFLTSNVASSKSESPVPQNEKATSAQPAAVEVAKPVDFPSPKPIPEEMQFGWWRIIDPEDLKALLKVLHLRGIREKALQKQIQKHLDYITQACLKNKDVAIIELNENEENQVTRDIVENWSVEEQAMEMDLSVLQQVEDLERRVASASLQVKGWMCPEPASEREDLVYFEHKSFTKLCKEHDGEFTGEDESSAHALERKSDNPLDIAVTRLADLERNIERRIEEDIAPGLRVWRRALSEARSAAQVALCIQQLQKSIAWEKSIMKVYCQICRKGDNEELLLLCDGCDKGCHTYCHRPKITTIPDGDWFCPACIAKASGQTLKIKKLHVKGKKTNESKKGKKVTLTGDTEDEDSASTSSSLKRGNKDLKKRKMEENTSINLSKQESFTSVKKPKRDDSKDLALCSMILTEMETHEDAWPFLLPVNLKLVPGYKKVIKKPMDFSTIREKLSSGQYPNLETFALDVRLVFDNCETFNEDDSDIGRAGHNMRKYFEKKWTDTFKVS
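Complex of BAZ2B and biotin-H3K14Ac (50 nM apiece) forms over 30 min at RT, then faces library compounds up to 110 uM for another 30 min; AlphaScreen beads added, 20 min dark incubation, luminescence read.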
HP1b chromo inh = inhibitors of HP1-beta chromodomain binding to methylated histone tails; AlphaScreen HP1-beta / biotin-H3K9me3 peptide binding; Potency, µM (top dose mostly 114 µM), usual class: inhibitors; 390,000 tested, 0.56% active; AID 540317; further: nearly all actives have a fitted effect of over 70% in size
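Compound inhibition of the preformed complex between 50 nM HP1-beta and 50 nM biotinylated H3K9me3 peptide was read by AlphaScreen. Buffer was PBS pH 7.4 with 0.01% Tween-20. Incubations ran 30 min at room temperature, with 10 ug/mL donor/acceptor beads.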
G9a inh = blocks human histone lysine methyltransferase G9a; Q96KQ7; G9a H3K9 monomethylation, AlphaScreen, 2 h; Potency, µM (highest dose often 102 µM), hits mostly inhibitors; 350,000 tested, 8.8% active; AID 504332; further: nearly all actives have a fitted effect of over 75% in size
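Chemiluminescent proximity detection of H3K9 monomethylation, read after 10 min bead incubation in the dark. Reaction: 20 nM G9a, 500 nM biotin-H3K9 peptide, 20 uM SAM cofactor, 2 h, room temperature, following 15 min enzyme-compound preincubation.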
L3MBTL1 block = inhibitors of human L3MBTL1. Q9Y468. AlphaScreen L3MBTL1–H3K9me1 peptide binding. Potency, µM (highest dose often 57.1 µM), most hits filed as inhibitors. 230,000 tested, 0.66% active; further: nearly all actives have a fitted effect of over 60% in size
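AlphaScreen assay: L3MBTL1 (50 nM final) was preincubated 30 min at room temperature with biotinylated H3(1-15)K9me1 peptide (75 nM final), then 30 min with library compounds; streptavidin donor and nickel chelate acceptor beads (10 ug/mL final) added, 30 min dark.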
JMJD2A Tudor = inhibitors of human JMJD2A Tudor domain | O75164 | AlphaScreen JMJD2A-Tudor / H3K4me3 peptide binding | Potency, µM (titrated, usually from 114 µM), hits mostly inhibitors | 390,000 tested, 4.4% active; further: nearly all actives have a fitted effect of over 50% in size
GLS inh = blocks human kidney-isoform glutaminase activity; AID 624170; Potency, µM (highest dose often 45.5 µM), usual class: inhibitors; GLS enzymatic activity, qHTS titration; 410,000 tested, 0.21% active; O94925
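Compounds were pin-transferred onto hKGA, after which L-glutamine (1 mM solution) and a detection mix of glutamate oxidase, HRP and Amplex Red were added. Initial and 30 min RT fluorescence reads were collected.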
Large screens that a line does not name were inactive. The call rests on the fitted dose curve; in most records, active means well fitted curve in the direction sought with a large enough effect; inconclusive means small, poorly fitted or top-dose-only effect, or another doubt; inactive means no such curve, though single readings can be large; an effect the other way counts as inactive or inconclusive.

COc1ccc(-c2cc(C(=O)NCc3ccco3)c3ccccc3n2)cc1OC	none (no result: BAZ2B inh, G9a inh, L3MBTL1 block)
O=c1c2cccnc2[nH]c(=S)n1CCCN1CCN(c2ccccc2F)CC1	none
O=c1nc2n(-c3ccccc3F)c3ccccc3cc-2c(=O)[nH]1	none (no result: L3MBTL1 block)
CCn1c(SCC(=O)Nc2ccccc2N2CCOCC2)nnc1-c1ccccc1	none (no result: L3MBTL1 block)
COc1cccc(CCc2nnc(N)s2)c1	G9a inh 79.4µM
COc1ccccc1N1CCN(C(=O)Cn2ncc3c2-c2cc(C)ccc2OC3)CC1	none (no result: L3MBTL1 block)
COc1cc(OC)c(OC)cc1CCC(C)NCCC(c1ccccc1)c1ccccc1 (stereo not given)	BAZ2B inh 12.6µM, HP1b chromo inh inconclusive, JMJD2A Tudor 44.7µM (no result: L3MBTL1 block)
CCOc1ccccc1Nc1nnc(-c2cc3cc(Cl)ccc3oc2=O)s1	none (no result: L3MBTL1 block)
COc1ccc(C)cc1NC(=O)C(NC(=O)c1cc(OC)c(OC)c(OC)c1)C(C)C (stereo not given)	HP1b chromo inh inconclusive, JMJD2A Tudor 39.8µM (no result: BAZ2B inh)
Nc1c(C(=O)Nc2ccccc2)sc2nc(-c3ccco3)ccc12	G9a inh 11.2µM
CCc1noc(C)c1C(=O)Nc1cc(S(=O)(=O)N2CCOCC2)ccc1OC(C)C	G9a inh 13µM
Cn1cc(C(=O)NCc2ccc(Cl)cc2)c(=O)c2cc(S(=O)(=O)N3CCCCCC3)ccc21	none (no result: BAZ2B inh, L3MBTL1 block)
Cc1cc(C(=O)OCC(N)=O)c(C)n1-c1ccccc1	HP1b chromo inh inconclusive, JMJD2A Tudor inconclusive, GLS inh inconclusive (no result: L3MBTL1 block)
Cc1c(-c2nsc(NC(=O)c3ccc(Cl)cc3)n2)nnn1-c1ccc(C(C)C)cc1	none (no result: L3MBTL1 block)
COc1cc(CNCc2ccccn2)ccc1OCc1ccc(Cl)cc1	BAZ2B inh inconclusive, JMJD2A Tudor 25.1µM
CCC1(c2ccccc2)NC(=O)N(CC(=O)Nc2ccccc2N2CCCC2)C1=O (stereo not given)	G9a inh 40µM
N#C/C(=C\c1ccc(O)c(Br)c1)C(=O)N1CCCCC1	none (no result: G9a inh)
COc1ccc(S(=O)(=O)NNC(N)=S)cc1	G9a inh 16µM, JMJD2A Tudor 8.9µM (no result: BAZ2B inh)
O=C(NCc1ccc(F)cc1)c1cnc2n(c1=O)CCS2	G9a inh inconclusive (no result: L3MBTL1 block)
CCN(CC)S(=O)(=O)c1cccc(C(=O)N/N=C/c2cccc(O)c2O)c1	none
COc1ccc2c(CNCCc3ccccc3)c(C(=O)O)n(Cc3cccc(F)c3)c2c1	G9a inh inconclusive, JMJD2A Tudor inconclusive (no result: L3MBTL1 block)
CC(NO)C(C)(C)NO (stereo not given)	HP1b chromo inh inconclusive, G9a inh inconclusive, JMJD2A Tudor 39.8µM
COc1ccc(CN(C(=O)c2ccc(-c3ccccc3)[nH]2)C(C(=O)NCC2CCCO2)c2ccc(C)o2)cc1 (stereo not given)	BAZ2B inh 45µM, JMJD2A Tudor inconclusive
Cc1cc(C(=O)Nc2nc3ccc(Cl)cc3s2)nn1C	JMJD2A Tudor 25µM
COc1ccc2ccccc2c1CNC(C)c1ccccc1 (stereo not given)	BAZ2B inh inconclusive, JMJD2A Tudor 79µM
CC1CCN(Cc2c(O)ccc3c(=O)c(-c4cccc(Cl)c4)c(C(F)(F)F)oc23)CC1	none (no result: L3MBTL1 block)
COc1ccc(Nc2nnc(-c3ccc(C)c(S(N)(=O)=O)c3)c3ccccc23)cc1	JMJD2A Tudor inconclusive (no result: L3MBTL1 block)
CCOc1cc(C2CC(=O)Nc3cc(C)c(C)cc32)ccc1O (stereo not given)	none
CC[C@H](C)[C@H](NC(=O)[C@H](CCCN=C(N)N)NC(=O)[C@H](CCCN=C(N)N)NC(=O)[C@H](CC(C)C)NC(=O)[C@H](Cc1ccccc1)NC(=O)CNC(=O)CN)C(=O)N[C@@H](CCCN=C(N)N)C(=O)N1CCC[C@H]1C(=O)N[C@@H](CCCCN)C(=O)N[C@@H](CC(C)C)C(=O)N[C@@H](CCCCN)C(=O)O	none (no result: BAZ2B inh, HP1b chromo inh, L3MBTL1 block, JMJD2A Tudor, GLS inh)
Cc1cc(C(=O)Nc2sc(C)c(C)c2C#N)no1	G9a inh inconclusive
O=C(CCS(=O)(=O)c1ccccc1)Nc1ccc(Cl)cn1	BAZ2B inh inconclusive, HP1b chromo inh inconclusive, G9a inh 45µM (no result: L3MBTL1 block)
O=C(CCCN1C(=O)/C(=C/c2ccccc2Cl)SC1=S)Nc1ccccn1	BAZ2B inh inconclusive, HP1b chromo inh inconclusive, G9a inh 13µM, L3MBTL1 block inconclusive, JMJD2A Tudor 18µM
CCN1C(=O)S/C(=C/c2c(OCc3ccc(C(=O)O)cc3)ccc3ccccc23)C1=O	BAZ2B inh inconclusive, G9a inh 50µM, JMJD2A Tudor inconclusive
O=C(/C=C/c1ccccc1)CCN1CCOCC1	JMJD2A Tudor 89µM (no result: BAZ2B inh, G9a inh, L3MBTL1 block)
COc1ccc(-n2nnnc2SC(C)C(=O)NCC(=O)Nc2ccc(F)c(F)c2F)cc1 (stereo not given)	G9a inh 40µM
COC(=O)c1ccc(NC(=O)CC2C(=O)N(c3cccc(C)c3)C(=O)N2C2CCCC2)cc1 (stereo not given)	G9a inh 7.1µM (no result: L3MBTL1 block)
COC(=O)c1cc2oc3ccccc3c2n1CC(=O)Nc1ccc(C)cc1C	none (no result: L3MBTL1 block)
COc1ccccc1/C=C/CN1CCOCC1	BAZ2B inh inconclusive, G9a inh inconclusive, JMJD2A Tudor 3.2µM
Cc1ccc(C)c(-c2ccc(=O)n(C(C)C(=O)Nc3ccccc3C(F)(F)F)n2)c1 (stereo not given)	none (no result: L3MBTL1 block)
CSc1ccc(CCNC(=O)Cn2nc(C)n3c(cc4sccc43)c2=O)cc1	none (no result: L3MBTL1 block)
S=c1[nH]nc(-c2ccco2)n1/N=C/c1ccccn1	BAZ2B inh 50µM (no result: HP1b chromo inh, JMJD2A Tudor, GLS inh)
CCSc1ncc(Cl)c(C(=O)N(Cc2ccccc2)c2ccc(OC)cc2)n1	none (no result: L3MBTL1 block)
